Sm TGR inh: inhibitors of Schistosoma mansoni thioredoxin glutathione reductase. Q962Y6. purified TGR, DTNB reduction, TNB absorbance 405 nm. Potency, µM (titrated, usually from 114 µM), for inactives: at the top dose activity change, negative = inhibition, hits mostly inhibitors. hit rate 3% among 360,000; further: on the % scale 0 is the no-effect control and ±100 the full control effect; nearly all actives have a fitted effect of over 60% in size
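Kinetic colorimetric format: TGR-catalysed, NADPH-driven DTNB reduction monitored via TNB absorbance. Enzyme dispensed at 20 nM; compound exposure 15 min at room temperature before reaction start.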
Pf growth 48h: inhibits P. falciparum growth in the first generation, 48 h. AID 504832. Potency, µM (series often up to 28.7 µM), without a hit: top-dose activity change, negative = inhibition, hits mostly inhibitors. P. falciparum luciferase growth in erythrocytes, 48 h. hit rate 5.9% among 310,000; further: on the % scale 0 is the no-effect control and ±100 the full control effect
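Erythrocytes infected with P. falciparum carrying an integrated firefly luciferase reporter (2% hematocrit, 0.1% parasitemia final) were exposed to compounds in RPMI 1640 with 0.5% Albumax at 37 C, 5% CO2. Growth inhibition was scored as reduced luminescence.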
AmpC inh detg: blocks E. coli AmpC beta-lactamase in detergent assay; AmpC hydrolysis of nitrocefin, absorbance 480 nm, 0.01% Triton; Potency, µM (doses to about 114 µM), without a hit: top-dose activity change, negative = inhibition, usual class: inhibitors; hit rate 0.041% among 370,000; AID 485294; P00811;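 further: 0% = no-compound wells and -100% = no-enzyme wells; nearly all actives have a fitted effect of over 25% in size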
Target sequence (P00811 whole entry, looked up): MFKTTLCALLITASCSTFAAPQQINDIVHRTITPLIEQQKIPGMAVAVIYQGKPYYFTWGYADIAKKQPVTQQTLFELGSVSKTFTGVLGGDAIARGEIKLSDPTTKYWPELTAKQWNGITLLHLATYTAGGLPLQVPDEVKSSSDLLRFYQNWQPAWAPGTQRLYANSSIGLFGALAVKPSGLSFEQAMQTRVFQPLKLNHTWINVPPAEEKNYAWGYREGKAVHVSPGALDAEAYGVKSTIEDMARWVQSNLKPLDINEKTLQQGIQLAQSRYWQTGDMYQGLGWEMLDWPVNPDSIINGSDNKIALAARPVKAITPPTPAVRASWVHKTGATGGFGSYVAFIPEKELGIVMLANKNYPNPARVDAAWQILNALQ
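AmpC (5.3 nM in the dispensed reagent) in 20 mM phosphate pH 7.0 with 0.01% (detergent screen) or 0.0001% Triton X-100 was preincubated with compounds for 15 min at room temperature. Nitrocefin was then added from an 800 uM solution, and hydrolysis was followed at 480 nm.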
AmpC no deterg: inhibitors of E. coli AmpC beta-lactamase without detergent. Potency, µM (doses to about 57.1 µM), for inactives: at the highest dose activity change, negative = inhibition, most hits filed as inhibitors. AID 485341. P00811. hit rate 0.52% among 330,000. AmpC nitrocefin hydrolysis, absorbance 480 nm, 0.0001% Triton;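 further: plate controls were no compound for no effect and no enzyme for full effect; nearly all actives have a fitted effect of over 20% in size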
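AmpC (5.3 nM in the dispensed reagent) in 20 mM phosphate pH 7.0 with 0.01% (detergent screen) or 0.0001% Triton X-100 was preincubated with compounds for 15 min at room temperature. Nitrocefin was then added from an 800 uM solution, and hydrolysis was followed at 480 nm.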
SARS PLP yeast: inhibitors of SARS-CoV papain-like protease in yeast; Potency, µM (titrated, usually from 32.9 µM), for the others: at the highest dose activity, positive = growth rescue, usual class: activators; S. cerevisiae expressing SARS-CoV PLpro, growth rescue; hit rate 0.19% among 330,000; calls by dose curve; further: 0% is about no effect; nearly all actives have a fitted effect of over 55% in size
Pf growth 96h: P. falciparum growth inhibition at 96 hour, primary screen for plastid delayed-death inhibitors | P. falciparum luciferase reporter growth, 96 h | Potency, µM (top dose mostly 28.7 µM), without a hit: at the top dose activity change, negative = inhibition, hits mostly inhibitors | hit rate 6.9% among 320,000 | AID 504834; further: on the % scale 0 is the no-effect control and ±100 the full control effect
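P. falciparum expressing integrated firefly luciferase grown in erythrocytes (2% hematocrit, 0.05% parasitemia final) with compounds for 96 hours at 37 C, 5% CO2. Growth inhibition read as loss of luminescence after adding luciferase detection reagent.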
* marks the source's active call; other numbers are inactive results; [ ] = another dose, or the depositor's remark. A selection: hits, their analogues and other compounds. The true share with any hit is near 12%. Unless noted, the call rests on the fitted dose curve; in most records, active means well fitted curve in the direction sought with a large enough effect; inconclusive means small, poorly fitted or top-dose-only effect, or another doubt; inactive means no such curve, though single readings can be large; an effect the other way counts as inactive or inconclusive. Potency means the concentration at half of the fitted maximal effect.

For CC[n+]1c(C)cc(C)n1-c1ccccc1 the results were Sm TGR inh 9%, Pf growth 48h inconclusive, AmpC inh detg 2%, AmpC no deterg -18%, SARS PLP yeast 4% and Pf growth 96h 8.3µM*.
O=C(NCCc1ccccc1)C(=O)NCC(c1ccco1)S(=O)(=O)c1cccs1 (centres undefined) was read as Sm TGR inh 20µM* and AmpC inh detg 2%.
Screening CCOC(=O)c1c(-c2ccccc2)csc1NC(=O)c1nc(S(=O)(=O)CC)ncc1Cl returned Sm TGR inh 2µM* and AmpC inh detg 13%.
Screening CCn1c(NCc2cc(Cl)ccc2O)nc2ccccc21 returned Sm TGR inh -4%, Pf growth 48h 7.4µM*, AmpC inh detg -2%, AmpC no deterg -56%, SARS PLP yeast -1% and Pf growth 96h 5.2µM*.
Screening Cc1ccc(NC(=O)C(=O)NCC(c2cccnc2)N2CCN(c3ccccc3F)CC2)cc1Cl (centres undefined) returned Sm TGR inh 21% and AmpC inh detg -2%.
`O=C(C1=C(O)C(=O)N(CCN2CCOCC2)C1c1cccc(Br)c1)c1cc2ccccc2o1` (centres undefined) gave Sm TGR inh 0%, Pf growth 48h -20%, AmpC inh detg 4%, AmpC no deterg 33%, SARS PLP yeast -3% and Pf growth 96h -26%.
`CC(C)c1csc(CN2CCC(N3CCC(C(=O)NCC4CCCO4)CC3)CC2)n1` (centres undefined) gave Sm TGR inh -4%, Pf growth 48h -16%, AmpC inh detg 5%, AmpC no deterg 49%, SARS PLP yeast -1% and Pf growth 96h inconclusive.
CCCCCCSc1ccc([C@H]2N[C@@](Cc3ccccc3)(C(=O)OC)[C@H]3C(=O)N(C)C(=O)[C@@H]23)cc1OC was read as Sm TGR inh -7%, Pf growth 48h 3.3µM*, AmpC inh detg -12%, AmpC no deterg 66%, SARS PLP yeast -2% and Pf growth 96h 2.3µM*.
Screening O=C(O)CCc1ccc(-c2cccs2)n1NC(=O)c1ccco1 returned Sm TGR inh inconclusive, Pf growth 48h 8%, AmpC inh detg 1%, AmpC no deterg -19%, SARS PLP yeast 2% and Pf growth 96h 10µM*.
`CNc1ccc(C(=O)OCC(=O)NCc2ccc3c(c2)OCO3)cc1[N+](=O)[O-]` gave Sm TGR inh -6%, Pf growth 48h -9%, AmpC inh detg 10%, AmpC no deterg -5%, SARS PLP yeast -2% and Pf growth 96h -7%.
Screening O=C(C1=C(O)C(=O)N(CCN2CCOCC2)C1c1ccc(F)cc1)c1cc2ccccc2o1 (centres undefined) returned Sm TGR inh 28µM*, Pf growth 48h 11%, AmpC inh detg 5%, AmpC no deterg -1%, SARS PLP yeast 18% and Pf growth 96h inconclusive.
Screening Cc1cc(C)c2[nH]c(=O)c(C(c3nnnn3Cc3ccc4c(c3)OCO4)N3CCC(C)CC3)cc2c1 (centres undefined) returned Sm TGR inh -34%, Pf growth 48h 13µM*, AmpC inh detg inconclusive, AmpC no deterg -25% and SARS PLP yeast -12%.
CN(c1ccccc1)S(=O)(=O)c1ccc(NC(=O)C2CC2)cc1 was read as Sm TGR inh 2%, Pf growth 48h 34%, AmpC inh detg inconclusive, AmpC no deterg -54%, SARS PLP yeast -8% and Pf growth 96h 6.6µM*.
For Cc1cc(OCC(=O)N(Cc2ccco2)c2c(N)n(Cc3ccccc3)c(=O)[nH]c2=O)ccc1Cl the results were Sm TGR inh inconclusive, Pf growth 48h inconclusive, AmpC inh detg 6%, AmpC no deterg -48%, SARS PLP yeast 5% and Pf growth 96h inconclusive.
`CCOC(=O)Cc1csc(NC(=O)/C=C/c2cccc(Br)c2)n1` gave Sm TGR inh 2%, Pf growth 48h 9.3µM*, AmpC inh detg 4%, AmpC no deterg -39%, SARS PLP yeast -1% and Pf growth 96h -24%.
`O=C(COC(=O)CNS(=O)(=O)c1ccc(Br)cc1Cl)NCCc1ccccc1` gave Sm TGR inh -18%, Pf growth 48h 8%, AmpC inh detg 3%, AmpC no deterg 14%, SARS PLP yeast inconclusive and Pf growth 96h 23%.
Screening CCC(C(=O)O)C1OC(C(C)C(O)C(C)C(=O)C(CC)C2OC3(C=CC(O)C4(CCC(C)(C5CCC(O)(CC)C(C)O5)O4)O3)C(C)CC2C)C(C)CC1C (centres undefined) returned Pf growth 48h 0.054µM* and Pf growth 96h 0.034µM*.
For CCOC(=O)c1c(C)oc2ncnc(N3CCN(c4ccccc4)CC3)c12 the results were Sm TGR inh -3% and AmpC inh detg 3%.
`CCCOC(=O)c1c(N)sc2c1CCC2` gave Sm TGR inh inconclusive, Pf growth 48h -3%, AmpC inh detg -8%, AmpC no deterg -19%, SARS PLP yeast -5% and Pf growth 96h inconclusive.
Screening CNC(=O)/C(=N\O)c1ccccc1 returned Sm TGR inh 1%, Pf growth 48h 46%, AmpC inh detg -14%, AmpC no deterg -10%, SARS PLP yeast 2% and Pf growth 96h 9.3µM*.
For COc1ccc(NC(=O)c2nnn(Cc3ccccc3C)c2N)c(OC)c1 the results were Sm TGR inh 5% and AmpC inh detg 17%.
Clc1ccc(OCCN2CCCCC2)cc1Cl was read as Sm TGR inh -10%, Pf growth 48h -6%, AmpC inh detg -8%, AmpC no deterg -17%, SARS PLP yeast -3% and Pf growth 96h inconclusive.
Screening CCOc1ccccc1CNc1ccc(O)cc1 returned Pf growth 48h inconclusive, AmpC inh detg -4%, AmpC no deterg -58%, SARS PLP yeast 1% and Pf growth 96h inconclusive.
`CCN1CCN(c2ccc(S(=O)(=O)N3CCCCC3)cc2NC(=O)/C=C/c2ccc(OC)c(OC)c2)CC1` gave Sm TGR inh -1%, Pf growth 48h 6.6µM*, AmpC inh detg 12%, AmpC no deterg 352%, SARS PLP yeast 8% and Pf growth 96h 6.6µM*.
COc1ccc(CCNC(=O)CCCCn2c(=O)c3ccccc3n(Cc3cccc(C)c3)c2=O)cc1OC was read as Sm TGR inh -3% and AmpC inh detg 16%.
`CCc1ccc(NC(=O)c2cc3c([nH]c2=O)CC(C)(C)CC3=O)cc1` gave Sm TGR inh 2% and AmpC inh detg -5%.
`Cc1ccc(-c2nc(CS(=O)CC(=O)NC(C)CCc3ccccc3)c(C)o2)cc1` (centres undefined) gave Sm TGR inh 8.9µM*, Pf growth 48h 2%, AmpC inh detg -3%, AmpC no deterg 184%, SARS PLP yeast -9% and Pf growth 96h 15%.
`COCCCn1c(SCCc2ccccc2)nc2cc(OC)c(OC)cc2c1=N` gave Sm TGR inh -6%, Pf growth 48h 12µM*, AmpC inh detg -12%, AmpC no deterg 213%, SARS PLP yeast -7% and Pf growth 96h 9.3µM*.
